Reference: ChEMBL document CHEMBL4888484, “Replenishing the malaria drug discovery pipeline: Screening and hit evaluation of the MMV Hit Generation Library 1 (HGL1) against asexual blood stage Plasmodium falciparum ,using a nano luciferase reporter read-out” (2022)
Screen size: about 4,800 compounds; about 410 (8.5%) showed an effect of 50% or more. The sample holds strong results, similar compounds and a random draw of the others, so the mix is not that of the screen.

What follows are compounds tested on Plasmodium falciparum (assay: Confirmatory screen in NF54 pLDH assay, in single point, at 2uM, 72h). Conditions: timepoint 72 hour.
Type: functional, Erythrocyte

Going from O=C1C2CC=CCC2C(=O)N1CNc1ccc(Cl)cc1 (configuration not stated) to O=C(Cn1c(Cc2ccc(Cl)cc2)nc2ccccc21)Nc1ccccc1, the “% Inhibition” value rises from -9% to 9%.

Going from CCn1c(=O)c(N2CCN(C(=O)Nc3ccc(OC)cc3OC)CC2)nc2cccnc21 to CCn1c(-c2cc(NC(=O)c3ccc4c(c3)OCO4)[nH]n2)cc2ccc(OC)cc21, the “% Inhibition” value rises from -17% to 4%.

First: O=C([C@H]1CCCN(C(=O)N2CCc3sccc3C2)C1)N1CCc2[nH]ncc2C1
Second: O=C(Cc1ccc(N(Cc2cccc(F)c2)C(=O)C2CCCC2)cc1)NCCN1CCCCC1
The “% Inhibition” value of the first is lower: -7% for the first, 43% for the second.

First: CCOC(=O)C(C)NC(=O)C(C)NC(=O)c1ccc(F)c(C#N)c1 (configuration not stated)
Second: CCCNC(=O)CS(=O)(=O)Cc1cccc(Br)c1C
The “% Inhibition” value of the first is higher: 7% for the first, -14% for the second.

Going from O=S(=O)(NC1CC(c2ccc(F)c(Cl)c2)C1)C1CC1 (configuration not stated) to CCS(=O)(=O)Nc1ccc(Br)cc1Cl, the “% Inhibition” value falls from 7% to -1%.

First: Cn1nc(C2CC2)c2c(C(F)F)cc(-c3ccc4c(c3)OCO4)nc21
Second: COc1ccccc1CN1COc2cc3c(cc2C1)OCO3
The “% Inhibition” value of the first is lower: 2% for the first, 52% for the second.

Compared with c1ccc(-c2nc(C[n+]3ccc4c(c3)CCCC4)cs2)cc1, Cc1ncccc1C(=O)NCCc1csc(-c2ccccc2)n1 is lower in “% Inhibition” value: 56% for the first, -19% for the second.

First: CN(C)c1ccc(C2OCC3(CCC4(COC(c5ccc(N(C)C)cc5)OC4)O3)CO2)cc1 (configuration not stated)
Second: COc1cccc(CNCc2ccc3c(c2)OCO3)c1OCc1ccc(Cl)cc1Cl
The “% Inhibition” value of the first is lower: -5% for the first, 10% for the second.

First: Fc1ccc(COc2ccc3ccccc3c2CNc2ccc(Br)cc2)cc1
Second: Cc1ccc(S(=O)(=O)c2c(NS(=O)(=O)c3ccc(F)cc3)n(CCc3ccccc3)c3nc4ccccc4nc23)cc1
The “% Inhibition” value of the first is lower: 10% for the first, 103% for the second.

Going from Nc1nc(-c2ccccc2)c2cc3c(nn12)C[C@H](c1ccc(F)cc1)CC3=O to Cn1ccc(C(=O)Nc2ccc(-c3ccccc3)cn2)cc1=O, the “% Inhibition” value falls from -6% to -11%.

Going from COc1c2c(cc3c1[C@@H](C#CCOc1ccccc1)[N+](C)(C)CC3)OCO2 to COc1ccc(CN(C)[C@H]2CCc3nn(C)c(=O)n3CC2)c(Cl)c1OC, the “% Inhibition” value falls from 68% to 1%.

Going from CCn1cc(S(=O)(=O)N2CC(Oc3cccc(-c4nc(C)no4)c3)C2)cn1 to Cc1cnc(C2CCC2)n1CCNS(=O)(=O)c1ccccc1, the “% Inhibition” value falls from 7% to 2%.

COc1cc(-c2nc3ncnn3c(N)c2C#N)cc(OC)c1OC and COc1c(Cl)cc(Cl)cc1C#N are the same in “% Inhibition” value: -17% for the first, -17% for the second.

First: Cc1cc(C)c2nc(C)cc(Nc3ccc(O)cc3)c2c1
Second: Cc1cc(C)cc(NC(=O)Cc2nc(C)c(C(=O)NCc3ccccc3)s2)c1
The “% Inhibition” value of the first is higher: 103% for the first, 5% for the second.

Going from COc1cc(N)c(NC(C)=O)cc1Cl to CCOC(=O)c1nc(-c2cccnc2)cs1, the “% Inhibition” value falls from 7% to -8%.

Compared with COCCN(CC1CN(Cc2ccccc2OC)CC1c1ccccc1OC)C(=O)COC (configuration not stated), COCCN(Cc1c(-c2ccccc2)noc1N1CCN(C)CC1)C(=O)c1ccc(C)cc1 is higher in “% Inhibition” value: 0% for the first, 12% for the second.

Going from O=S(=O)(NCc1ccc(C(F)(F)F)nc1N1CCC(C(F)(F)F)CC1)C(F)(F)F to Cc1cccc(C)c1OCC(C)NC(=O)N1CCCC(CS(C)(=O)=O)C1 (configuration not stated), the “% Inhibition” value falls from 8% to -20%.

Going from CC(C1Cc2ccccc2O1)N(C)Cc1nccn1S(=O)(=O)N(C)C (configuration not stated) to Cc1ccc(S(=O)(=O)Nc2c(S(=O)(=O)c3ccc(C)cc3)c3nc4ccccc4nc3n2CCC(C)C)cc1, the “% Inhibition” value rises from -8% to 100%.

First: Nc1n[nH]c2c(Cl)c3nnc(-c4ccccc4)n3c(Cl)c12
Second: CCOC(=O)c1c(CN2CCCC2)n(C)c2cc(-c3cccnc3)c(O)c(Cn3ccnc3)c12
The “% Inhibition” value of the first is lower: 13% for the first, 68% for the second.

First: C[C@H](Nc1ccc(N2CCOCC2)nc1)c1cccc(CO)c1
Second: CCOC(=O)c1ncn(C2CCN(C(=O)c3cccc(Cn4ccnc4)c3)CC2)c1N
The “% Inhibition” value of the first is higher: 11% for the first, 5% for the second.

First: O=C(c1cc(-c2ccncc2)on1)N1CCOC2(CCCCCC2)C1
Second: Oc1nc(N2CCOC3(CCCC3)C2)ncc1F
The “% Inhibition” value of the first is lower: 8% for the first, 53% for the second.

FC(F)(F)c1cnc(N2CCOC3(CCOCC3)CC2)s1 and Cc1cc(C)n(CCC(=O)N2CC[C@H](c3nc(C4CCOCC4)no3)C2)n1 are the same in “% Inhibition” value: 9% for the first, 9% for the second.

Compared with Cc1c(C(=O)N2CC[C@H](CC(C)(C)C)C2(C)C)nnn1-c1cnn(C)c1, CC(C)c1nnc(Cn2nnc(-c3ccncn3)n2)s1 is lower in “% Inhibition” value: -9% for the first, -12% for the second.

First: Cc1ccc(S(=O)(=O)Nc2ccccc2-c2nnc(-c3c(NS(=O)(=O)c4ccc(C)cc4)ccc4ccccc34)o2)cc1
Second: Cc1ccc(S(=O)(=O)Nc2c(S(=O)(=O)c3ccc(C)cc3)c3nc4ccccc4nc3n2C[C@H]2CCCO2)cc1
The “% Inhibition” value of the first is lower: -13% for the first, 8% for the second.

First: Cc1ccc(S(=O)(=O)Nc2c(S(=O)(=O)c3ccccc3)c3nc4ccccc4nc3n2CCc2ccccc2)cc1
Second: COCCCn1c(NS(=O)(=O)c2ccccc2)c(S(=O)(=O)c2ccc(C)cc2)c2nc3ccccc3nc21
The “% Inhibition” value of the first is higher: 100% for the first, 49% for the second.

Going from O=C(Nc1ccccc1)c1ccc2c(c1)C(=O)N(CCc1ccccc1)C2=O to O=C(Nc1c(S(=O)(=O)c2ccccc2)c2nc3ccccc3nc2n1CCc1ccccc1)c1ccc(Cl)cc1, the “% Inhibition” value rises from -15% to 96%.
